# Hit rate of the full screen: of about 310,000 compounds, about 14,000 (4.5%) showed an effect of 50% or more. The effect is printed as a negative number. The list comes from a sample in which strong results are over-represented; it also holds similar structures and randomly drawn compounds.
# Target: human ether-à-go-go-related gene (hERG) potassium channel (human, UniProt Q12809)
# Test: primary screen, population patch clamp on CHO cells stably expressing hERG; higher = less effect of the substance
# 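Further: peak tail current of the secondary pulse compared with the same well before compound.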
# human ether-à-go-go-related gene (hERG) potassium channel, sequence (Q12809 whole entry, looked up): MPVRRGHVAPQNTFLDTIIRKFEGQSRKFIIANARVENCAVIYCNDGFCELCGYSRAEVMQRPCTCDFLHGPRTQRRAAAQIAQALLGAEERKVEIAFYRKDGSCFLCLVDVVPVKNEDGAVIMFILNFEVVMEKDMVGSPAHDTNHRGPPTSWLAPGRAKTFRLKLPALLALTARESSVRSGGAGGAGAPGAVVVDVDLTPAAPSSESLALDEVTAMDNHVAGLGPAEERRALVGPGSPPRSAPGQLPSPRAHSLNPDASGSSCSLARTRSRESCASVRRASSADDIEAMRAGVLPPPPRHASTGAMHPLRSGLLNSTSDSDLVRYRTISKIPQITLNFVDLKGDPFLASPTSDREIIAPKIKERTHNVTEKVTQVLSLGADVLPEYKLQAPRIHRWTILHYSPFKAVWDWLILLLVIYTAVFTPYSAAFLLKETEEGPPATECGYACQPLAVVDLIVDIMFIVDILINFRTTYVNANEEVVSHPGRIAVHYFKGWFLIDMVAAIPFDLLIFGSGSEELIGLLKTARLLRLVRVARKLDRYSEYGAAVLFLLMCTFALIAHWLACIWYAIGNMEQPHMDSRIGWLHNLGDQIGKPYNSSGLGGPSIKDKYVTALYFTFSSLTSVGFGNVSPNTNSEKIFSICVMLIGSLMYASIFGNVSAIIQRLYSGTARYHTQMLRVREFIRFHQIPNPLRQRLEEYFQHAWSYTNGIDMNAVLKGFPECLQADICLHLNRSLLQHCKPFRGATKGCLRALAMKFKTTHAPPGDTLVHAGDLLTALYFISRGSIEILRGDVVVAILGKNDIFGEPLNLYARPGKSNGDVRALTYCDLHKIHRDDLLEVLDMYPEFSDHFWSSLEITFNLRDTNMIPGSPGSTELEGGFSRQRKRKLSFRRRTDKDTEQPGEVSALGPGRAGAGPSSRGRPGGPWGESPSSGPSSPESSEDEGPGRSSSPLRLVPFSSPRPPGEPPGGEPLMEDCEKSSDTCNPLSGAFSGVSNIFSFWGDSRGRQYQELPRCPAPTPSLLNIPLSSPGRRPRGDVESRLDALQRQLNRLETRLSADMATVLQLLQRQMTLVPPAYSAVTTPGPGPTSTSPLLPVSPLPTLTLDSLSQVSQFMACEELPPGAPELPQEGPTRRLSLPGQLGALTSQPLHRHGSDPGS
row,Compound,"hERG current change (%, negative = inhibition) at 10uM [%]"
1,O=C(CCC(=O)N1CCSc2ccccc21)NCCc1ccccc1,-30.5
2,COc1cc(CNc2ccc(N3CCOCC3)c(C(=O)O)c2)ccc1OCC(N)=O,-6.95
3,COc1ccc2c(CC(=O)Nc3ncc(C)s3)coc2c1,5.72
4,NC(=O)CC(NC(=O)c1ccc(Br)cc1)c1ccc(N2CCN(c3ccc(F)cc3)CC2)c([N+](=O)[O-])c1 (stereo not shown),6.16
5,COC(=O)c1c(C)oc2cc(Br)c(OCC(=O)C(C)(C)C)cc12,6.12
6,CCOc1ccccc1C(=O)NCC(=O)NCC1CCCCC1,12.2
7,Cc1ccc2[nH]c(=O)c(C(c3nnnn3C3CCCC3)N(Cc3cccnc3)Cc3ccco3)cc2c1 (stereo not shown),-5.71
8,Cc1ccc2[nH]c3c(=O)n(CCN4CCOCC4)cnc3c2c1,-17.5
9,CC(=O)n1nc(-c2cccnc2)nc1N,-7.75
10,CCN(C(=O)CSc1nc(-c2cccs2)nc2ccccc12)C1CCS(=O)(=O)C1 (stereo not shown),-95.6
11,COc1ccc(Nc2nnc(SCc3cn4c(C)cccc4n3)s2)cc1,-52.2
12,Cl.Fc1ccc(Cn2nnnc2CN2CCc3ccccc3C2)cc1,-10.6
13,CC(=O)Nc1ccc2c(c1)nc(CCN1CCN(c3ccccn3)CC1)n2C,18.6
14,Cc1cc(C)n2nc(SCCOc3ccc(F)cc3)nc2n1,-68.8
15,COc1ccc(CCN2CC(C(=O)NCCc3ccc(F)cc3)CCC2=O)cc1 (stereo not shown),-22
16,CC1CCCCN1C(=O)c1ccc(S(=O)(=O)N2CCCCC2C)cc1 (stereo not shown),-9.35
17,CCN(CC)S(=O)(=O)c1ccc2c(c1)nc(SCc1nc3ccsc3c(=O)[nH]1)n2CC,-30.8
18,COc1cccc(NC(C)C(=O)N2CC(C)OC(C)C2)c1 (stereo not shown),-1.96
19,Cc1nc(C(=O)NNC(=O)Nc2ccc(Cl)cc2)cs1,-0.711
20,CCCOc1ccc(C2/C(=C(/O)c3ccccc3)C(=O)C(=O)N2CCCN(C)C)cc1OC (stereo not shown),5.35
21,Cc1ccccc1-c1nc(CN2CCC(C(=O)NCc3ccco3)CC2)c(C)o1,-73.6

row,Compound,"hERG current change (%, negative = inhibition) at 10uM [%]"
1,CNc1oc(C)nc1S(=O)(=O)c1ccc(C)cc1,10.6
2,COc1ccc(OC)c(C2CC(c3ccc(NS(C)(=O)=O)cc3)=NN2C(=O)c2ccccc2)c1 (stereo not shown),-67.2
3,Cc1ccc(OCC(=O)N(Cc2ccc(C)o2)C2CCS(=O)(=O)C2)cc1 (stereo not shown),-52.3
4,Cc1nc(N2CCN(c3ccccn3)CC2)c2c(C)c(C(=O)Nc3c(F)cc(F)cc3Br)sc2n1,-14.4
5,CS(=O)(=O)N1CCC(C(=O)Nc2cccc(Cl)c2)CC1,2.18
6,N#CCC(=O)N/N=C/c1ccc(OCc2ccccc2)cc1,11.3
7,O=C(c1ccc(Cl)c(S(=O)(=O)N2CCCCC2)c1)N1CCCC1,-7.02
8,COc1ccc2c(C)nc(Nc3nc(-c4ccccc4)cc(=O)[nH]3)nc2c1,2.47
9,N#Cc1cc2c(N)c(C(=O)Nc3ccccc3)sc2nc1N,8.83
10,CN1CCN(C(=O)c2ccc(Oc3ccc([N+](=O)[O-])cc3)cc2)CC1,-50.6
11,CC1CC(C)CN(C(=O)c2cc(-c3ccccn3)nc3ccccc23)C1 (stereo not shown),-6.19
12,COc1ccc(Br)cc1CN1CCN(C(=O)c2ccc(OC)c(OC)c2)CC1.O=C(O)C(=O)O,-38.1
13,CCCCOc1ccc(CSC2=NCCN2)cc1[N+](=O)[O-].Cl,-68.7
14,COc1ccc(C(CNC(=O)CCNC(=O)c2ccccc2OC)N2CCCC2)cc1 (stereo not shown),-14.1
15,Cc1cc(OC(C)C(=O)N(Cc2ccco2)C2CCS(=O)(=O)C2)cc(C)c1Cl (stereo not shown),-1.99
16,COc1ccc(-c2nn(-c3ccccc3)cc2C(=O)NCCCn2ccnc2)cc1,-39.4
17,Cc1ccc(CCCNC(=O)C2CCC(=O)N(Cc3cccc(F)c3)C2)cc1 (stereo not shown),-53.4
18,CCOC(=O)C1=C(N)Oc2ccc3ccccc3c2C1c1cccnc1 (stereo not shown),0.98
19,C=CCNC(=S)N1CCOCC1,-1.69
20,CC(C#N)Sc1nnc(-c2ccccc2F)n1C1CC1 (stereo not shown),18.2
21,O=C(/C(=C/O)N=Nc1ccccc1)c1ccncc1,-12.1

row,Compound,"hERG current change (%, negative = inhibition) at 10uM [%]"
1,Cc1ccc(S(=O)(=O)N(C)CC(=O)N(CC(C)C)C2CCS(=O)(=O)C2)cc1 (stereo not shown),-2.85
2,CCc1ccc(C(=O)NC(CC(C)C)C(=O)O)cc1 (stereo not shown),-2.4
3,COCCCNC(=O)CN(c1ccc(Cl)c(Cl)c1)S(C)(=O)=O,-10.9
4,CCOc1ccc(/C=N/NC(=O)c2ccc(Cn3cc(Br)cn3)o2)cc1,-56.4
5,Cc1cccc(Nc2ncnc(N)c2[N+](=O)[O-])n1,17.8
6,CCCCNC(=O)NS(=O)(=O)c1cnccc1Sc1ccc(Cl)cc1,12.1
7,O=C(NCc1ccncc1)C1CCC(=O)N(CCc2ccc(Cl)cc2)C1 (stereo not shown),-65.5
8,CCc1ccc(S(=O)(=O)NCc2cn3ccsc3n2)s1,6.83
9,O=C(Nc1ccccc1Cl)c1ccc(=O)[nH]n1,8.03
10,NC(=O)CCCn1c(C(=O)c2cc(Cl)c(N)c(Cl)c2)c2ccc(C(F)(F)F)cc2[n+]1[O-],-41.1
11,COc1ccc(NC(=O)Cn2c(=O)oc3cc(S(=O)(=O)N4CCCC4)ccc32)c(OC)c1,7.38
12,CCn1c(SCC(=O)NCCc2ccc(F)cc2)nnc1-c1cccs1,-61.9
13,CC(C)(C)c1ccc(NC(=O)CNC2CCCc3ccccc32)cc1.Cl (stereo not shown),2.24
14,Cc1ccc(-n2nc3c(=O)n(CCCC(=O)N4CCC(C)CC4)nc(C)c3c2C)cc1,-30.1
15,COc1ccc(N(CC(=O)NCCSCc2ccco2)S(=O)(=O)c2ccc(C)cc2)cc1,-17.9
16,Cc1ccc2[nH]c(=O)c(CN(Cc3ccco3)C(=O)c3ccncc3)cc2c1,-43.4
17,CC(=O)c1ccc(OCc2cc(C(=O)N(C)Cc3nc4c(C)cccc4[nH]3)no2)cc1,-10.7
18,O=C(O)/C=C/c1ccc([N+](=O)[O-])o1,22.2
19,Cc1ccc2c(c1)C(c1ccccc1)N(C(=O)c1ccc(S(=O)(=O)N3CCOCC3)cc1)CC(=O)N2 (stereo not shown),-19.1
20,Cc1onc(-c2cccc(Cl)c2Cl)c1C(=O)O/N=C(\N)c1ccc([N+](=O)[O-])o1,-65
21,Cc1ccc(CS(=O)Cc2ccc(C(=O)NC3CCCCCC3)o2)cc1 (stereo not shown),8.98

row,Compound,"hERG current change (%, negative = inhibition) at 10uM [%]"
1,C=CCc1c(C)nc(SC)nc1Nc1ccc(C)cc1,-14.3
2,COC(=O)CSc1nnc(-c2ccccn2)n1Cc1ccco1,-13.8
3,CCN1CCCC1Cn1cnc2c([nH]c3ccc(C)cc32)c1=O (stereo not shown),-70
4,Cc1noc(C(=O)N2CCN(c3ccccc3)CC2)c1Cl,6.13
5,CN1C(=O)NC(c2ccc(O)cc2)C2=C1CN(c1cccc3ccccc13)C2=O (stereo not shown),-11.8
6,COc1ccccc1S(=O)(=O)Cc1ccc(C(=O)NC2CC2)o1,18.5
7,Cc1ccc2c(c1)/C(=C/c1ccc(F)cc1)C(=O)N2,10.5
8,CC(=O)Nc1ccc(NC(=O)C2CCN(C(=O)c3ccc([N+](=O)[O-])cc3)CC2)cc1,-0.926
9,Cc1cnc([N+](=O)[O-])n1CCOC(=O)NC(=O)c1ccccc1Cl,8.87
10,COc1cc(C(=O)NCCN2CCCC2)cc(OC)c1OC.Cl,9.26
11,c1ccc(C2=Nn3c(nnc3-c3ccco3)SC2)cc1,-25.9
12,O=C(Nc1ccc(F)cc1)c1ccccc1S(=O)(=O)c1ccccc1[N+](=O)[O-],-17.5
13,CCOc1ccc(/C=N\NC(=O)c2c(C)nc3cc(C)ccn23)cc1,-2.47
14,Cc1nn(CC(=O)N2CCN(Cc3ccccc3)CC2)c(=O)c2ccccc12,-2.85
15,COc1ccccc1N1C(=O)CC(N2CCN(c3ccc(F)cc3)CC2)C1=O (stereo not shown),-1.99
16,COc1ccc(/C=C(/NC(=O)c2ccc([N+](=O)[O-])cc2)C(=O)NC(C)(C)C)cc1,-40.8
17,Cc1nc2c(c(=O)n1CCC1=CCCCC1)c1nc3ccccc3nc1n2/N=C/c1ccco1,-22
18,COc1ccc(C(CNC(=O)c2ccc(Cl)c(NC(=O)c3cccs3)c2)N2CCCC2)cc1 (stereo not shown),-70.9
19,Fc1ccc(NCc2nnc(SCc3nnc(-c4ccccc4)o3)n2Cc2ccccc2)cc1,-46

# From article PMC4336329 (PLoS ONE, 2015)
